Measurements from PubChem BioAssay (EPA / NIEHS).
Records with an inconclusive call do not appear. Active and inactive are the calls of the source. How the source made its calls, unless noted: active means hit-call score of the fitted dose curve at least 0.9, where 1 is the maximum; inactive means score below 0.9.

Tests used:
[1] = ATG_TCF_b_cat_CIS: Attagene CIS-FACTORIAL HepG2 Assay for human T-Cell-Factor with beta-catenin (TCF/b-cat) (AID 2282965); settings: HepG2 TCF/beta-catenin cis-reporter transcription, actives raise or lower the signal
Summary of the method: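 Endogenous TCF/LEF activity read as reporter transcript level via RT-PCR and capillary electrophoresis fluorescence in transfected HepG2, 24 h exposure; gain or loss of signal fitted against DMSO controls.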

[2] = ATG_TAL_CIS: Attagene CIS-FACTORIAL HepG2 Assay for human TAL Basal Promoter (AID 2282966); settings: HepG2 Attagene cis-factorial TAL promoter reporter; actives raise or lower the signal;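 further: background control endpoint measuring basal TAL promoter reporter mRNA not a specific factor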
Summary of the method: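 In this cell-based multiplex, HepG2 liver cells bearing cis-promoter reporter constructs are dosed for 24 hours. Total RNA is reverse-transcribed and amplified, labelled fragments are sized by capillary electrophoresis, and signal changes are fitted bidirectionally versus DMSO.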

[3] = ATG_TGFb_CIS: Attagene CIS-FACTORIAL HepG2 Assay for human Transforming Growth Factor (TGF) (AID 2282967); settings: HepG2 Attagene CIS TGFb reporter, mRNA transcription; actives raise or lower the signal
Summary of the method: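 Multiplexed cis-reporter HepG2 system, 24 h treatment; mRNA induction read by fluorescence after RT-PCR and CE; DMSO negative control, bidirectional curve fitting.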

[4] = ATG_VDRE_CIS: Attagene CIS-FACTORIAL HepG2 Assay for human Vitamin D Receptor Element (VDRE) (AID 2282968); settings: HepG2 VDRE cis-reporter transcription, actives raise or lower the signal
Summary of the method: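 In transiently transfected HepG2 liver cells, gain or loss of reporter mRNA after 24 h exposure is scored relative to DMSO, using fluorescence detection by capillary electrophoresis of RT-PCR products.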

[5] = molecular target: Estrogen receptor (Homo sapiens) (UniProt P03372); assay: ATG_ERa_TRANS: Attagene TRANS-FACTORIAL HepG2 Assay for human Estrogen Receptor alpha (ERa) (AID 2282970; active means hit-call score of the fitted dose curve at least 0.9, where 1 is the maximum); settings: HepG2 Attagene TRANS ERa GAL4 reporter, mRNA
Summary of the method: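 After 24 h of compound treatment, RNA from HepG2 cells bearing transfected GAL4-UAS reporter constructs is converted to cDNA, amplified and fluorescently labelled. Capillary electrophoresis resolves the ERa-linked reporter; DMSO serves as negative control.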

[6] = molecular target: X-box-binding protein 1 (Homo sapiens) (UniProt P17861); assay: ATG_Xbp1_CIS: Attagene CIS-FACTORIAL HepG2 Assay for human X-box Binding Protein 1 (XBP1) (AID 2282972); settings: HepG2 XBP1 cis-element reporter, Attagene multiplex; actives raise or lower the signal
Summary of the method: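 HepG2 cells transiently transfected with multiple cis-element reporter units report endogenous TF activity; 24 h exposure, then reporter mRNA measured by RT-PCR, 6-FAM labelling, HpaI digestion and capillary electrophoresis. Bidirectional fitting versus DMSO.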

[7] = ATG_M_19_TRANS: Attagene TRANS-FACTORIAL HepG2 Assay for M19 Transcription Factor (Internal Marker) (AID 2282974; active means hit-call score of the fitted dose curve at least 0.9, where 1 is the maximum); settings: HepG2 Attagene TRANS-FACTORIAL M19 internal marker reporter
Summary of the method: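 Background-control readout: after 24 h chemical exposure of transfected HepG2 carrying GAL4-driven reporter units, RNA was reverse-transcribed, amplified, fluorescently labeled and sized by capillary electrophoresis; gain-of-signal fit against DMSO.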

[8] = ATG_GAL4_TRANS: Attagene TRANS-FACTORIAL HepG2 Assay for GAL4 (Internal Marker) (AID 2282976; active means hit-call score of the fitted dose curve at least 0.9, where 1 is the maximum); settings: HepG2 Attagene TRANS GAL4 internal marker reporter
Summary of the method: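 RT-PCR/capillary electrophoresis readout of reporter mRNA. HepG2, transient MRTU transfection (GAL4-UAS reporters), 24 h compound exposure. Background-control endpoint, positive direction vs DMSO baseline.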

[9] = molecular target: Steroid hormone receptor ERR1 (Homo sapiens) (UniProt P11474); assay: ATG_ERRa_TRANS: Attagene TRANS-FACTORIAL HepG2 Assay for human Estrogen-Related Receptor alpha (ERRa) (AID 2282971; active means hit-call score of the fitted dose curve at least 0.9, where 1 is the maximum); settings: HepG2 Attagene TRANS reporter, ERRa transactivation
Summary of the method: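 Transfected HepG2, 24 h dosing, ERRa-Gal4 chimera driving GAL4-UAS reporter. Readout: reporter mRNA via RT-PCR plus capillary electrophoresis (fluorescence). Positive direction vs DMSO control.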

[10] = molecular target: Nuclear receptor subfamily 1 group I member 3 (Homo sapiens) (UniProt Q14994); assay: ATG_CAR_TRANS: Attagene TRANS-FACTORIAL HepG2 Assay for human Constitutive Androstane Receptor (CAR) (AID 2282969; active means hit-call score of the fitted dose curve at least 0.9, where 1 is the maximum;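 further: activators raise reporter mRNA above DMSO so AC50 marks induction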); settings: HepG2 Attagene TRANS-FACTORIAL CAR reporter
Summary of the method: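 Readout is reporter mRNA induction, quantified by fluorescent primer extension and capillary electrophoresis after RT-PCR. Cells were HepG2 transiently carrying chimeric NR-Gal4 constructs with GAL4-UAS reporters, treated for 24 h; activity scored upward from DMSO.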

Chain of X-box-binding protein 1 (Homo sapiens) (P17861 whole entry, looked up): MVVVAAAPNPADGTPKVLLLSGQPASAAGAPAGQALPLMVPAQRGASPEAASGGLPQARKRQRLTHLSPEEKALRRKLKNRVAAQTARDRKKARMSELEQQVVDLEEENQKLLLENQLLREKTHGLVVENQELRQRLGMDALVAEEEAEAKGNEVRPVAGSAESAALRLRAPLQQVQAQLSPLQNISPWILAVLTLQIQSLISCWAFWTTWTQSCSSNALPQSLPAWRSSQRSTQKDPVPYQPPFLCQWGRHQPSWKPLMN
Chain of Steroid hormone receptor ERR1 (Homo sapiens) (P11474 whole entry, looked up, the tested form may be a part): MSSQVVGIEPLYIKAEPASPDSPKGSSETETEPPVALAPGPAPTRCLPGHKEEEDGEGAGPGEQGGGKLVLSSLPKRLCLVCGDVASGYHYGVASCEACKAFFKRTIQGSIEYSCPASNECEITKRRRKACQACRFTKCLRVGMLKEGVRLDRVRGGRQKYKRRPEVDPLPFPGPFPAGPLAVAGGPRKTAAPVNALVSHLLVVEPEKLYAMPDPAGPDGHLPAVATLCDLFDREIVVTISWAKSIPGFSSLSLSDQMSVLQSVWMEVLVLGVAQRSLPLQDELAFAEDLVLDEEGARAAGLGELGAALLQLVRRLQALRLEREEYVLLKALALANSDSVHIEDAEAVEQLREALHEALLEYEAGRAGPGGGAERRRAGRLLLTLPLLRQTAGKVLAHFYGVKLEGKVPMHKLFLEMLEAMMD
Chain of Estrogen receptor (Homo sapiens) (P03372 whole entry, looked up, the tested form may be a part): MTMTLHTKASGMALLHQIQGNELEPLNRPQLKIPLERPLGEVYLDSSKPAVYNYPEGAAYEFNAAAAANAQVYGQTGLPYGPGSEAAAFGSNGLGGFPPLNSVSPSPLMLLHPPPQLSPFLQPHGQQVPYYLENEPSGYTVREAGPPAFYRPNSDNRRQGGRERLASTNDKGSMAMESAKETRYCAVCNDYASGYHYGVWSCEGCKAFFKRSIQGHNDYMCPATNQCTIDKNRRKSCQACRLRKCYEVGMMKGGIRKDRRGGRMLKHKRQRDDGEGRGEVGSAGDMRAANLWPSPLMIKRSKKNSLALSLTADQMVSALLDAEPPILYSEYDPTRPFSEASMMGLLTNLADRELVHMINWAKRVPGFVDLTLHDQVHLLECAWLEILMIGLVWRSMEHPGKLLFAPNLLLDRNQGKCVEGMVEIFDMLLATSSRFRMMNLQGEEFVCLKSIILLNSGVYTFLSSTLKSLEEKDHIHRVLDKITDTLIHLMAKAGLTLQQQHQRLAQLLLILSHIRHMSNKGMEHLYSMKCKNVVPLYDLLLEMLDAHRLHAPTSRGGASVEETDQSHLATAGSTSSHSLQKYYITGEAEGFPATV
Chain of Nuclear receptor subfamily 1 group I member 3 (Homo sapiens) (Q14994 whole entry, looked up, the tested form may be a part): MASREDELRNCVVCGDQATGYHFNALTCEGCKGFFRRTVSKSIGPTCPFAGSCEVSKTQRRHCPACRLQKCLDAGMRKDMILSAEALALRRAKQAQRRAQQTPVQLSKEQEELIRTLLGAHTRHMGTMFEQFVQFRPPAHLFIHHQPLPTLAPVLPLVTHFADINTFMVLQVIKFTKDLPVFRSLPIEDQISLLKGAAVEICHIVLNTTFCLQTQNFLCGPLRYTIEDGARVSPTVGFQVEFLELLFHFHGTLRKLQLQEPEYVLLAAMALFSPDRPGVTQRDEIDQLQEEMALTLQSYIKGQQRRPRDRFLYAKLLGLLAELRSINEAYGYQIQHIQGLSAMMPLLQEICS

Row | Structure (SMILES) | outcome [1] | outcome [2] | outcome [3] | outcome [4] | AC50 [5] | outcome [6] | outcome [7] | outcome [8] | outcome [5] | AC50 [4] | outcome [9] | outcome [10] | AC50 [6]
1 | CC(C)(C)C1CCC(O)CC1 (centres undefined) | inactive | inactive | inactive | inactive | 29.2 µM (active) | inactive | inactive |  |  |  |  |  | 
2 | c1ccc(Sc2ccccc2)cc1 | inactive | inactive | inactive | inactive | 38.3 µM (active) | inactive | inactive | inactive |  |  |  |  | 
3 | CC(C)=CC(=O)O | inactive | inactive | inactive | inactive | 49.1 µM (active) | inactive |  |  |  |  |  |  | 
4 | CC/C=C\CCCCO | inactive | inactive | inactive | inactive |  | inactive | inactive | inactive | inactive |  |  |  | 
5 | CC1=CCC(C(C)(C)O)CC1 (centres undefined) | inactive | inactive | inactive | inactive |  | inactive | inactive |  | inactive |  |  |  | 
6 | CCCCOCCOCCO | inactive | inactive | inactive | inactive |  | inactive | inactive | inactive | inactive |  |  |  | 
7 | CC(C)(O)CCc1ccccc1 | inactive | inactive | inactive | inactive |  | inactive |  |  | inactive |  |  |  | 
8 | O=S1(=O)CC(Cl)(Cl)C(Cl)(Cl)C1 | inactive | inactive | inactive |  |  | inactive | inactive |  | inactive | 3.71 µM (active) | inactive |  | 
9 | O=C(OCc1ccccc1)c1ccccc1O | inactive | inactive | inactive | inactive | 43 µM (active) | inactive | inactive |  |  |  |  |  | 
10 | CC(C)(C)c1cccc(O)c1 | inactive | inactive | inactive |  | 14.7 µM (active) | inactive |  |  |  | 28.1 µM (active) |  |  | 
11 | [Cl][Dy]([Cl])[Cl] | inactive | inactive | inactive | inactive |  | inactive | inactive | inactive | inactive |  |  |  | 
12 | CCCc1ccc(O)cc1 | inactive | inactive | inactive | inactive | 12 µM (active) | inactive | inactive |  |  |  |  |  | 
13 | CCCCCCC(O)CCOC(C)=O (centres undefined) | inactive | inactive | inactive | inactive |  | inactive |  | inactive | inactive |  | inactive |  | 
14 | O=C(O)c1ccco1 | inactive | inactive | inactive | inactive |  | inactive | inactive |  | inactive |  |  |  | 
15 | CCC(C)(C)C1CCC(=O)CC1 | inactive | inactive | inactive | inactive | 28.2 µM (active) | inactive | inactive |  |  |  | inactive |  | 
16 | CC(C)COC(=O)c1ccccc1O | inactive | inactive | inactive |  |  | inactive | inactive | inactive | inactive |  |  | inactive | 

Row | Structure (SMILES) | outcome [1] | outcome [2] | outcome [3] | outcome [4] | AC50 [5] | outcome [6] | outcome [7] | outcome [8] | outcome [5] | AC50 [4] | outcome [9] | outcome [10] | AC50 [6]
17 | CC(C)C(=O)OCC=Cc1ccccc1 | inactive | inactive | inactive |  |  | inactive | inactive |  | inactive |  |  | inactive | 
18 | COc1ccc(C(C)=O)cc1 | inactive | inactive | inactive |  |  | inactive | inactive |  | inactive |  |  | inactive | 
19 | N=C1N=C(N)c2ccccc21 | inactive | inactive | inactive |  | 100 µM (active) | inactive | inactive |  |  |  |  | inactive | 
20 | CC(CO)c1ccccc1 (centres undefined) | inactive | inactive | inactive |  |  | inactive | inactive | inactive | inactive |  |  | inactive | 
21 | C[C@]12CC[C@@H]3c4ccc(O)cc4CC[C@H]3[C@@H]1CC[C@@H]2O | inactive | inactive | inactive |  |  | inactive | inactive | inactive |  |  | inactive | inactive | 
22 | Cc1ccc(C(C)(C)O)cc1 | inactive | inactive | inactive |  |  | inactive |  |  | inactive |  |  | inactive | 
23 | CC=CC(=O)C1=C(C)C=CCC1(C)C | inactive | inactive | inactive |  |  | inactive | inactive | inactive |  |  | inactive | inactive | 
24 | CC(=O)c1ccc2ccccc2c1 | inactive | inactive | inactive |  | 42.4 µM (active) | inactive | inactive | inactive |  |  |  | inactive | 
25 | O=C(O)c1ccc(C(=O)O)c(C(=O)O)c1 | inactive | inactive | inactive |  |  | inactive |  |  | inactive |  | inactive | inactive | 
26 | Cc1cc(O)c2c(c1)C(=O)c1cc(O)cc(O)c1C2=O | inactive | inactive | inactive |  |  |  |  |  |  |  | inactive | inactive | 9.89 µM (active)
27 | CC(=O)CC(=O)N(C)C | inactive | inactive | inactive | inactive |  | inactive |  | inactive |  |  |  |  | 
28 | c1ccc2c(c1)-c1ccc3ccc4cccc5cc-2c1c3c45 | inactive | inactive | inactive |  | 0.422 µM (active) | inactive |  |  |  |  |  | inactive | 
29 | Cc1cc(O)c(C)c(C)c1O | inactive | inactive | inactive |  | 21.2 µM (active) | inactive |  |  |  |  | inactive | inactive | 
30 | NC(=O)NC(N)=O | inactive | inactive | inactive |  |  | inactive |  | inactive | inactive |  |  | inactive | 
31 | Nc1ccc(N)c([N+](=O)[O-])c1 | inactive | inactive | inactive |  | 37.8 µM (active) [middle of 5 runs] | inactive | inactive | inactive |  |  |  | inactive | 
32 | CC1=C(C=O)C(C)(C)CCC1 | inactive | inactive | inactive |  |  | inactive |  |  | inactive |  |  | inactive | 
